Consider 40 compounds from PubChem BioAssay (NCATS).

Structures are written as SMILES. Inconclusive results are not listed. Values without a mark were called inactive. Activity calls are given as the source filed them. Calls come from the whole dose curve; as a rule, active = well fitted inhibition curve with a large enough effect; inconclusive = small, poorly fitted or top-dose-only effect; inactive = flat fitted curve, though single readings scatter. Where a SMILES comes first, the peptide text is derived from it. [ ]: non-standard residue; d: D form. Ala(indol-2-yl) = N[C@@H](Cc1cc2ccccc2[nH]1)C(=O)O; Aib = CC(C)(N)C(=O)O
% is set by controls: 0 for no effect and ±100 for the full control effect; potency is the fitted concentration of half-maximal effect.

One experiment has as its system HaCat. Put plainly: Cytotoxic Profiling of Annotated Libraries Using Quantitative High-Throughput Screening (AID 1296008). Note: nearly all actives have a fitted effect of over 60% in size. Particulars: Five cell lines viability, CellTiter-Glo ATP luminescence, 48-72 h; max response: stronger effect = lower value. An outline of the steps: (§1)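 Cytotoxicity was measured as CellTiter-Glo ATP luminescence, read after 10 min at room temperature. Compound treatment of the cells lasted 48 or 72 hr at 37 degrees Celsius in a qHTS format.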
As for `CC[C@H]1C2CC3[C@@H]4N(C)c5ccccc5[C@]45C[C@@H]([C@H]2[C@H]5O)N3[C@@H]1O`, the max response is 4.96%.
`CO[C@@H]1C[C@H](O[C@H]2CC[C@@]3(C)C(CCC4C3CC[C@]3(C)[C@@H](C5=CC(=O)OC5)[C@@H](OC(C)=O)CC43O)C2)O[C@H](C)[C@@H]1O[C@H]1O[C@H](CO[C@@H]2O[C@H](CO)[C@@H](O)[C@H](O)[C@H]2O)[C@@H](O)[C@H](O)[C@H]1O` (some centres not stated): the Potency is 1550 nM (active).
On to `CC[C@@]1(O)C(=O)OCc2c1cc1n(c2=O)Cc2cc3c(OC)cccc3nc2-1`, for which the Potency was 114 nM (active).
On the same count and under the same terms, the figure for `CC1=CC2OC3[C@H](O)C[C@@](C)([C@]34CO4)[C@@]2(CO)[C@H](O)C1=O` (some centres not stated) is 14600 nM (active).
Take `CC(=O)O[C@H]1CC[C@@]2(CI)C(=CC[C@@H]3[C@@H]2CC[C@]2(C)C(=O)CC[C@@H]32)C1`: the compound was called inactive.
For the compound `C=C1[C@@H](C)[C@H]2[C@H](Cc3ccccc3)NC(=O)[C@]23OC(=O)/C=C/C(=O)CCC[C@@H](C)C/C=C/[C@H]3[C@@H]1O`, the Potency is 20600 nM (active).
Consider `C[C@H](CCC(=O)O)C[C@H](C)C[C@H](C)C(=O)/C=C(\O)[C@H](C)C[C@H](C)C/C=C/[C@@H](C)[C@@H](O)[C@@H](C)[C@@H](O)C[C@@H]1CC[C@@](C)([C@H]2CC[C@@](C)([C@@H](C)O)O2)O1`, for which the max response was -1.41%.
Consider `CN(C)c1cc2c(cc1Sc1nc3c(N)nccc3n1CCNCC(C)(C)C)OCO2`, for which the Potency is 461 nM (active).
As for `C[C@H]1C/C=C/[C@H]2[C@@H]3O[C@]3(C)[C@@H](C)[C@H]3[C@H](Cc4ccccc4)NC(=O)[C@]32OC(=O)O/C=C/[C@@](C)(O)C1=O`, the Potency was 796 nM (active).
Turning to `CC(C)(C)[C@]1(O)C[C@@H]2OC(=O)C[C@@]23C(=O)O[C@@H]2OC(=O)[C@@H](O)[C@]213`, the max response is -5.58%.
`N#CC(O[C@@H]1O[C@H](CO)[C@@H](O)[C@H](O)[C@H]1O)c1ccccc1` (some centres not stated): the max response is -12%.
With `COC1CC(O[C@H]2CC[C@]3(C)C4CC[C@]5(C)[C@@H](C6=CC(=O)OC6)[C@@H](OC(C)=O)C[C@]5(O)C4CC[C@@H]3C2)OC(C)C1O` (some centres not stated), the Potency was 796 nM (active).
Turning to `CC(=O)O[C@H]1CN2CCC1CC2`, the max response was 1.98%.
As to `CC(=O)OC[C@]12C[C@H](O)C(C)=C[C@H]1O[C@@H]1[C@H](O)[C@@H](OC(C)=O)[C@@]2(C)[C@]12CO2`, the Potency is 90.4 nM (active).
Turning to `CC1=CC(=O)[C@@H](O)[C@]2(C)C3[C@@H](O)[C@@H]4OC(=O)[C@@H]([C@H]4C)[C@]3(C)C(=O)C[C@@H]12` (some centres not stated), the Potency was 11400 nM (active).
Still for that read-out and setting: the result for `CC[C@@H]1C[C@H]2CC[C@H](O2)[C@H](C)C(=O)O[C@@H](C)C[C@@H]2CC[C@@H](O2)[C@@H](C)C(=O)O[C@H](CC)C[C@H]2CC[C@H](O2)[C@H](C)C(=O)O[C@@H](C)C[C@@H]2CC[C@@H](O2)[C@@H](C)C(=O)O1` reads 1530 nM (active); that for `N#Cc1cn([C@@H]2O[C@H](CO)[C@H](O)[C@@H]2O)c2ncnc(N)c12`, 92 nM (active).

The next experiment concerns KB-3-1. Described as above. Particulars: Five cell lines viability, CellTiter-Glo ATP luminescence, 48-72 h; max response: stronger effect = lower value. An outline of the steps: as §1
With `O=C(OC[C@H]1O[C@@H](Oc2ccc(O)cc2CO)[C@H](O)[C@@H](O)[C@@H]1O)c1ccccc1`, the max response is 4.17%.
Turning to `CC(=O)O[C@@H]1[C@@H](O)[C@H]2O[C@@H]3C=C(C)[C@@H](O)C[C@]3(CO)[C@]1(C)[C@]21CO1`, the Potency is 805 nM (active).
Consider `COc1cc2c(c(OC)c1OC)-c1ccc(SC)c(=O)cc1[C@@H](NC(C)=O)CC2`, for which the Potency is 5.8 nM (active).
With `CC(C)(NC(=O)[C@@H](N)Cc1ccc(O)cc1)C(=O)N[C@@H](Cc1cc2ccccc2[nH]1)C(=O)N[C@@H](Cc1ccccc1)C(=O)O` (H-Y[Aib][Ala(indol-2-yl)]F-OH), the result was inactive.
As for `C=C1[C@@H](C)[C@H]2[C@H](Cc3ccccc3)NC(=O)[C@]23[C@H](OC(C)=O)/C=C/[C@](C)(O)C(=O)[C@@H](C)C/C=C/[C@H]3[C@@H]1O`, the Potency was 2590 nM (active).
As for `COc1ccc2c3c([nH]c2c1)C(C=C(C)C)N1C(=O)C2CCCN2C(=O)C1C3` (configuration not stated), the compound was called inactive.
On to `C[C@@H]1C[C@@H](O)[C@]2(O)O[C@@H]3C[C@@]4(C=O)C(CC[C@@H]5C4CC[C@]4(C)[C@@](O)(C6=CC(=O)OC6)CC[C@]54O)C[C@H]3OC2O1` (some centres not stated), for which the Potency is 2240 nM (active).
Still for that read-out and setting: the result for `CC(=O)OC[C@]12C[C@H](OC(=O)CC(C)C)C(C)=C[C@H]1O[C@@H]1[C@H](O)[C@@H](OC(C)=O)[C@@]2(C)[C@@]12CO2` reads 35.5 nM (active); that for `CC[C@H](C)[C@H](NC(=O)[C@H]1CCCCN1C)C(=O)N(COC(=O)CC(C)C)[C@H](C[C@@H](OC(C)=O)c1nc(C(=O)N[C@@H](Cc2ccc(O)cc2)C[C@H](C)C(=O)O)cs1)C(C)C`, 0.8 nM (active); that for `CN[C@@H]1C[C@H]2O[C@@](C)([C@@H]1OC)n1c3ccccc3c3c4c(c5c6ccccc6n2c5c31)C(=O)NC4`, 130 nM (active).
Consider `CC1=C[C@H]2O[C@@H]3C[C@H]4OC(=O)/C=C/C=C/C(=O)OCC/C(C)=C/C(=O)OC[C@@]2(CC1)[C@]4(C)[C@]31CO1`, for which the Potency is 20 nM (active).
With `CC(=O)OC[C@]12C[C@H](OC(=O)CC(C)C)C(C)=C[C@H]1O[C@@H]1[C@H](O)[C@@H](O)[C@@]2(C)[C@]12CO2`, the Potency was 39.9 nM (active).
Turning to `CC(=O)OC[C@]12C[C@H](OC(=O)CC(C)C)C(C)=C[C@H]1O[C@@H]1[C@H](O)C[C@@]2(C)[C@]12CO2`, the Potency is 709 nM (active).
The same measure, in the same setting: the result for `COC1CC(O[C@H]2CC[C@]3(C)C4CC[C@]5(C)[C@@H](C6=CC(=O)OC6)[C@@H](OC(C)=O)C[C@]5(O)C4CC[C@@H]3C2)OC(C)C1O[C@@H]1O[C@H](CO)[C@@H](O)[C@H](O)[C@H]1O` (some centres not stated) reads 862 nM (active).
As for `Cc1c(Cl)c(OCC(=O)N2CCN(C)CC2)nc2sc(C(=O)NC3CC3)c(N)c12`, the call was inactive.
Take `CO[C@H]1[C@H](O)[C@H](O[C@H]2CC[C@]3(C=O)C4CC[C@]5(C)[C@H](C6=CC(=O)OC6)CC[C@]5(O)C4CC[C@@H]3C2)O[C@@H](C)[C@@H]1O` (some centres not stated): the Potency is 39.9 nM (active).
As for `C[C@H]1O[C@@H](O[C@H]2CC[C@]3(C=O)C4CC[C@]5(C)[C@@H](C6=CC(=O)OC6)CC[C@]5(O)[C@@H]4CC[C@]3(O)C2)C[C@@H](O)[C@@H]1O` (some centres not stated), the Potency is 89.3 nM (active).
On the same count and under the same terms, the result for `COC1CC(O[C@H]2CC[C@]3(C=O)C4CC[C@]5(C)[C@@H](C6=CC(=O)OC6)CC[C@]5(O)[C@@H]4CC[C@@H]3C2)OC(C)C1O[C@@H]1O[C@H](CO)[C@@H](O[C@@H]2O[C@H](CO)[C@@H](O)[C@H](O)[C@H]2O)[C@H](O)[C@H]1O` (some centres not stated) reads 174 nM (active); that for `C[C@]12CC[C@H](O)C[C@H]1CC[C@@H]1[C@@H]2[C@H](O)C[C@]2(C)[C@@H](c3ccc(=O)oc3)CC[C@]12O`, 51.7 nM (active); that for `C[C@H]1O[C@@H](O[C@H]2CC[C@]3(CO)C4CC[C@]5(C)[C@@H](C6=CC(=O)OC6)CC[C@]5(O)[C@@H]4CC[C@H]3C2)[C@H](O)[C@H](O)[C@@H]1O[C@@H]1O[C@H](CO)[C@@H](O)[C@H](O)[C@H]1O` (some centres not stated), 1930 nM (active).
Same read-out and setting: the result for `CC1=C[C@H]2O[C@@H]3[C@H](O)[C@@H](O)[C@](C)([C@@]2(CO)C[C@@H]1O)[C@]31CO1` reads 1460 nM (active).
For `C[C@H]1O[C@@H](n2cnc3c(N)ncnc32)C[C@@H]1O`, the call was inactive.
On to `OCc1nnc2n1-c1ccc(Cl)cc1C(c1ccccc1Cl)=NC2`, for which the max response is 8.98%.
Same read-out and setting: the figure for `CC[C@H]1C2CC3[C@@H]4N(C)c5ccccc5[C@]45C[C@@H]([C@H]2[C@H]5O)N3[C@@H]1O` is 0.117%.
Consider `CO[C@@H]1C[C@H](O[C@H]2CC[C@@]3(C)C(CCC4C3CC[C@]3(C)[C@@H](C5=CC(=O)OC5)[C@@H](OC(C)=O)CC43O)C2)O[C@H](C)[C@@H]1O[C@H]1O[C@H](CO[C@@H]2O[C@H](CO)[C@@H](O)[C@H](O)[C@H]2O)[C@@H](O)[C@H](O)[C@H]1O` (some centres not stated), for which the Potency is 979 nM (active).
On the same count and under the same terms, the result for `CC[C@@]1(O)C(=O)OCc2c1cc1n(c2=O)Cc2cc3c(OC)cccc3nc2-1` reads 1280 nM (active); that for `CC1=CC2OC3[C@H](O)C[C@@](C)([C@]34CO4)[C@@]2(CO)[C@H](O)C1=O` (some centres not stated), 4610 nM (active); that for `C=C1[C@@H](C)[C@H]2[C@H](Cc3ccccc3)NC(=O)[C@]23OC(=O)/C=C/C(=O)CCC[C@@H](C)C/C=C/[C@H]3[C@@H]1O`, 5800 nM (active).
The same measure, in the same setting: the result for `C[C@H](CCC(=O)O)C[C@H](C)C[C@H](C)C(=O)/C=C(\O)[C@H](C)C[C@H](C)C/C=C/[C@@H](C)[C@@H](O)[C@@H](C)[C@@H](O)C[C@@H]1CC[C@@](C)([C@H]2CC[C@@](C)([C@@H](C)O)O2)O1` reads 8930 nM (active); that for `CN(C)c1cc2c(cc1Sc1nc3c(N)nccc3n1CCNCC(C)(C)C)OCO2`, 731 nM (active).
The same measure, in the same setting: the result for `C[C@H]1C/C=C/[C@H]2[C@@H]3O[C@]3(C)[C@@H](C)[C@H]3[C@H](Cc4ccccc4)NC(=O)[C@]32OC(=O)O/C=C/[C@@](C)(O)C1=O` reads 563 nM (active).
Consider `CC(C)(C)[C@]1(O)C[C@@H]2OC(=O)C[C@@]23C(=O)O[C@@H]2OC(=O)[C@@H](O)[C@]213`, for which the max response is -3.84%.
Consider `COC1CC(O[C@H]2CC[C@]3(C)C4CC[C@]5(C)[C@@H](C6=CC(=O)OC6)[C@@H](OC(C)=O)C[C@]5(O)C4CC[C@@H]3C2)OC(C)C1O` (some centres not stated), for which the Potency was 563 nM (active).
With `CC(=O)O[C@H]1CN2CCC1CC2`, the compound was classed as inactive.
For `CC(=O)OC[C@]12C[C@H](O)C(C)=C[C@H]1O[C@@H]1[C@H](O)[C@@H](OC(C)=O)[C@@]2(C)[C@]12CO2`, the Potency is 32.1 nM (active).
